Assay outcomes deposited in PubChem BioAssay by several laboratories.
A selection: hits, their analogues and other compounds. The true share with any hit is near 27%.
CYP2C9 inhib = blockers of cytochrome P450 2C9 activity – biochemical, luminescence, ADME assay, primary screen; inhibition, % at 5 µM; AID 777, 2007; CYP2C9 Supersomes, luciferin-H conversion; actives 20% (n = 96,000);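 active means blocking of liver enzyme CYP2C9 beyond about 50% at 5 µM, limit read from the data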
Target sequence (P11712 whole entry, looked up): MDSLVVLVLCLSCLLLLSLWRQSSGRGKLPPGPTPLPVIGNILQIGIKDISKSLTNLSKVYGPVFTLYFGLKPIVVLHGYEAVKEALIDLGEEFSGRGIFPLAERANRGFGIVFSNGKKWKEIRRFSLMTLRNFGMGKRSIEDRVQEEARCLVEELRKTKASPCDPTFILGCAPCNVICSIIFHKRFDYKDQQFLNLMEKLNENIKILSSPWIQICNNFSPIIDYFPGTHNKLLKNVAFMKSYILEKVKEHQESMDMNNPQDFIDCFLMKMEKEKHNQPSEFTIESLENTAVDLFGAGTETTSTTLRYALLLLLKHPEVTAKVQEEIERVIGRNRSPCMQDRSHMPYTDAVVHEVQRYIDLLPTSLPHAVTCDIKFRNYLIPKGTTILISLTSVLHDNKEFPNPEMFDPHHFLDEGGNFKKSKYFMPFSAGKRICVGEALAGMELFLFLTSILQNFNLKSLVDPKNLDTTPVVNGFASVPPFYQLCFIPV
Cav32 inh = Cav3.2 calcium influx blockers – cell-based, Fluo-4 calcium fluorescence, FDSS, MLSMR library, primary screen; B-score at 10 µM; Cav3.2-expressing cells; stronger effect = lower value; actives 4% (n = 100,000); Voltage-dependent T-type calcium channel subunit alpha-1H (Homo sapiens), O95180; AID 449739, 2010;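 active means single-dose well whose peak fluorescence ratio is a statistical outlier from its plate by either plate-standardised score or position-corrected B-score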
CYP2C19 activ = human CYP2C19 activators, primary screen, biochemical, luminescence; activation factor at 5 µM; recombinant CYP2C19, luciferin-H EGE luminescence; stronger effect = higher value; 0 = fully inhibited enzyme, 1 = untreated enzyme; Cytochrome P450 2C19 (Homo sapiens), P33261; 96,000 tested, under 10 active;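 active means activation factor of at least 2 at 5 µM in the primary screen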;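 further: 0 = wells with 2.5 mM tranylcypromine and 1 = vehicle-only wells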
CYP2C19 inh = blockers of cytochrome P450 2C19 activity – biochemical, luminescence, ADME assay, primary screen. P33261. CYP2C19 Supersomes, luciferin-H EGE luminescence, 30 min. inhibition, % at 5 µM. actives 21% (n = 96,000). AID 778, 2007;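 active means CYP2C19 inhibition above a set limit at 5 µM in the primary screen, cut at about 50% in these data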;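 further: plate controls were negative control wells for no effect and 2.5 mM tranylcypromine positive control for full effect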
CYP2C9 activ = human CYP2C9 activators, primary screen, biochemical, luminescence. AID 1024, 2008. activation factor at 5 µM. actives 1.4% (n = 96,000). Cytochrome P450 2C9 (Homo sapiens), P11712. recombinant CYP2C9, luciferin-H conversion; stronger effect = higher value; factor 1 = untreated enzyme, 0 = blocked;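 active means activation factor of 2 or more for CYP2C9 at a 5 µM dose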;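 further: 0 = sulfaphenazole-blocked wells and 1 = vehicle-only wells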
* hit, by the source's call; / = no result shown.

SMILES | CYP2C9 inhib | Cav32 inh | CYP2C19 activ | CYP2C19 inh | CYP2C9 activ
O=C(Nc1ccc(Br)cc1)c1ccc(CSC2=NCCS2)cc1 | 35 | -0.046 | 0.8 | 19 | 0.6
O=C(O)c1cccnc1Nc1cccc(C(F)(F)F)c1 | / | -2.1 | / | / | /
O=S1(=O)C=C(SCc2ccc(Cl)c(Cl)c2)Nc2ccccc21 | 71* | 0.19 | 0.3 | 68* | 0.3
O=c1c2ccccc2nc(-c2cccc(Cl)c2)n1O | 45 | -2 | 1.1 | -5 | 0.6
CCCCOC(=O)C(C)Nc1n[nH]c(=S)[nH]c1=O (stereo unspecified) | 79* | -0.12 | 0.7 | 26 | 0.2
COc1ccccc1N1CCN(C(=O)CSc2nc(C)c(Cc3ccccc3)c(=O)[nH]2)CC1 | 26 | -3 | 0.8 | 23 | 0.7
COC(=O)c1c(NC(=O)Cc2cccs2)sc(C)c1C | 36 | -3.3 | 0.4 | 62* | 0.6
NC(=O)CSc1nnc(Cn2c(=O)sc3ccccc32)n1-c1cccc(Cl)c1 | 8 | 2.4 | 1 | 1 | 0.9
COc1ccc(C2=CC3=C(Br)C(=O)C(C)(OC(=O)c4cnc5ccccc5n4)C(=O)C3=CO2)cc1 (stereo unspecified) | / | 0.019 | / | / | /
Cc1nn(-c2ccccc2)c(Cl)c1/C=C1\SC(=S)NC1=O | 76* | -4.5* | 1 | 4 | 0.2
CCN(C(=O)CN1CCCc2ccccc21)c1c(N)n(Cc2ccccc2)c(=O)[nH]c1=O | -22 | / | 0.8 | 18 | 1.2
COc1cc(C2CC(=O)Nc3ccccc3S2)cc(OC)c1OC (stereo unspecified) | 35 | / | 0.4 | 64* | 0.7
Cc1cc(C)n(C(=O)c2cccc(S(=O)(=O)N3CCCC3)c2)n1 | 72* | 0.078 | 0.2 | 76* | 0.3
COc1cc(OC)nc(NC(=O)COC(=O)C2CCCCC2)n1 | 31 | 0.33 | 0.7 | 29 | 0.7
COCCn1c(CN2CCN(c3cccc(Cl)c3)CC2)nc2c1c(=O)n(C)c(=O)n2C | 77* | 0.92 | 0.6 | 44 | 0.2
CCOC(=O)C(NC(=O)c1ccc(OC)cc1)(OCC1(CC)COC1)C(F)(F)F (stereo unspecified) | 63* | 0.3 | 0.6 | 38 | 0.4
Nc1nonc1-n1nnc(C(=O)c2ccccc2)c1-c1ccccc1 | 91* | -3.4 | 0 | 98* | 0.1
O=C(NCCCn1ccnc1)C(F)(F)C(F)(F)C(=O)NCCCn1ccnc1 | 98* | / | 0.8 | 16 | 0
O=C(CN1CCN(S(=O)(=O)c2ccccc2)CC1)NC(=O)NCc1ccccc1 | 62* | 1.1 | 0.6 | 36 | 0.4
CCN(C(=O)CSc1nc(-c2ccccc2)c(-c2ccccc2)[nH]1)C1CCS(=O)(=O)C1 (stereo unspecified) | 40 | 0.51 | 0.9 | 6 | 0.6
O=C(N/N=C/c1c[nH]c2ccccc12)c1ccn(Cc2ccc(Cl)cc2Cl)n1 | 70* | / | 0.4 | 57* | 0.3
O=C(CNC(=O)c1ccco1)NCCCc1ccccc1 | 20 | 0.6 | 0.5 | 47 | 0.8
CC(C)(C)OC(=O)NCCCC1=CC2=CC(=O)C(C)(OC(=O)C3CCCC3)C(=O)C2=CO1 (stereo unspecified) | / | -0.11 | / | / | /
Cc1ccc(NC2CC(=O)N(c3ccc(N4CCCCC4)cc3)C2=O)cc1 (stereo unspecified) | -7 | 0.033 | 1.2 | -19 | 1.1
CCS(=O)(=O)n1nc(-c2ccccc2)nc1SC | -11 | 0.1 | 0.4 | 56* | 1.1
SMILES | CYP2C9 inhib | Cav32 inh | CYP2C19 activ | CYP2C19 inh | CYP2C9 activ
CCCCc1cc(=O)oc2cc(OCc3nn[nH]n3)c(Cl)cc12 | 80* | / | 0.6 | 44 | 0.2
Cc1c(Cl)cccc1-n1ccnc1SCC(=O)O | 67* | 0.25 | 0.9 | 7 | 0.3
C=CCn1c(N)c(C(=O)OCC)sc1=S | 41 | 0.0038 | 0.9 | 10 | 0.6
Cc1ccnc2nc(C(=O)N3CCN(S(=O)(=O)c4ccccc4)CC3)nn12 | -19 | 0.072 | 1.1 | -6 | 1.2
CC(C)CCn1nnnc1C(c1ccccc1)N1CCN(C)CC1 (stereo unspecified) | 10 | -0.45 | 1 | -4 | 0.9
Cc1ccc(-c2nc3ccccc3o2)cc1NC(=O)Cc1cccs1 | 21 | -0.16 | 0.8 | 18 | 0.8
O=C(NCCc1c[nH]c2ccccc12)Nc1cccc2ccccc12 | -62 | -1.4 | 0.1 | 86* | 1.6
COc1ccc(CCNC(=O)CSc2nnnn2-c2ccccc2OC)cc1OC | 29 | / | 0.7 | 32 | 0.7
O=c1cc(N2CCCCC2)c(-c2ccccc2)nn1Cc1c(Cl)cccc1Cl | 45 | -0.22 | 0.7 | 27 | 0.6
CCCCNC(=O)Cc1coc2ccc3ccccc3c12 | -208 | -0.83 | 0.4 | 64* | 3.1*
O=C(Nc1cccc(Cn2cccn2)c1)c1cc2c(s1)CCCC2 | -95 | -3.1 | 0.5 | 54* | 1.9
O=C(Cc1ncc(C(F)(F)F)cc1Cl)N1CCN(c2cccc(Cl)c2)CC1 | -60 | -1.1 | 0.2 | 84* | 1.6
Cc1cc(C)c(S(=O)(=O)N2CCOC2CNC(=O)C(=O)NCc2cccnc2)c(C)c1 (stereo unspecified) | / | 0.58 | / | / | /
O=C(CC(c1ccccc1)c1cc(Br)ccc1O)NCc1ccco1 (stereo unspecified) | 99* | -9.9* | 0 | 99* | 0
CCCCN(CCCC)CCCNC(=O)C12CN(Cc3ccccc3)CC1C(c1cccc([N+](=O)[O-])c1)=NO2 (stereo unspecified) | 43 | -3.2* | 0.8 | 22 | 0.6
COc1ccccc1-c1noc(CCC(=O)Nc2cc(C(F)(F)F)ccc2Cl)n1 | -44 | -1.6 | 0.3 | 68* | 1.4
CSc1nc(-c2ccco2)nn1C(=O)c1ccc(Cl)cc1 | -5 | / | 1.1 | -7 | 1.1
Cc1cccc(N2CCN(C(=O)c3ccc4ncsc4c3)CC2)c1C | 28 | -4.1 | 0.3 | 66* | 0.7
c1ccc(-c2nc3cnccn3c2Nc2ccc3c(c2)OCCO3)cc1 | / | -1.3 | / | / | /
CCc1cc(C(=O)NNC(=S)Nc2cccc(C)c2)cs1 | / | -2.2 | / | / | /
COc1ccc(NC(=O)CSc2nc3ncccc3[nH]2)cc1OC | 41 | -0.35 | 0.9 | 8 | 0.6
CC1(C)CCC23CC[C@]4(C)C(OC2=O)(C3C1)[C@H]1O[C@H]1C1[C@@]2(C)CC[C@@H](O)C(C)(C)C2CC[C@]14C (stereo partly specified) | / | -1.7 | / | / | /
C=CCSC1=C(C#N)C(c2ccc(OCC)cc2)CC(=O)N1 (stereo unspecified) | 65* | 1.4 | 0.2 | 82* | 0.4
COc1ccc(NC(=O)C23CC4CC(C2)CC(n2cnc(Br)n2)(C4)C3)cc1Cl | 0 | / | 0.9 | 10 | 1
COc1ccc(CN2CCN(S(=O)(=O)c3ccc(F)cc3)CC2)cc1OC | -1 | -0.15 | 1 | -1 | 1
CCOC(=O)c1c(NC(=O)Cn2nc(C(F)F)cc2C(F)F)sc(C)c1C | 65* | -2.2 | 0.7 | 28 | 0.4
